Records with an inconclusive call do not appear. Entries that show only a call come without a potency. The source made the active and inactive calls. The call rests on the fitted dose curve; in most records, active means well fitted inhibition curve with a large enough effect; inconclusive means small, poorly fitted or top-dose-only effect; inactive means no such curve, though single readings can be large or run the other way.

Here are results for 16 compounds from PubChem BioAssay (NCATS).

This test has as its target Retinaldehyde dehydrogenase 3 (Homo sapiens) (UniProt P47895). Put plainly: qHTS for Inhibitors of the Aldehyde Dehydrogenase Family (ALDH1A3) Primary screen (AID 2061315). The settings on record: ALDH inhibition qHTS; series mostly up to 56 µM.
As for `CN(C)c1ccc(C(=O)OCC#CCSc2nnc(-c3cccc4ccccc34)o2)cc1`, the Potency entry is “inactive”.

For the compound `COc1ccccc1O[C@@H]1O[C@H](CO)[C@H](O)[C@H](O)[C@H]1O`, the Potency entry is “inactive”.

As for `Cc1cc(C)nc(NC(=S)N2CCN(c3cccc(OC(F)(F)F)c3)CC2)c1`, the Potency entry was “inactive”.

Consider `OCc1ccc(-c2ccc3ncnc(NCc4cccs4)c3c2)o1`, for which the Potency entry was “inactive”.

For `O=C1CCc2cc([S+](=O)([O-])Nc3ccc(N[S+](=O)([O-])c4ccc5c(c4)CCC(=O)N5)cc3)ccc2N1`, the Potency result was “inactive”.

As to `Cc1ccccc1NC(=O)CN1C(=O)N/C(=C\c2cn(-c3cccc(C(=O)O)c3)cn2)C1=O`, the Potency result was “inactive”.

On to `Clc1nc(CN2CCOCC2)nc2sc3c(c12)CCC3`, for which the Potency entry is “inactive”.

For `CCCC1CCN(C(=O)COC(=O)c2ccc(S(C)(=O)=O)c([N+](=O)[O-])c2)CC1`, the Potency entry is “inactive”.

For the compound `COC(=O)C1C(CC(C)=O)C=CC(O)C12Oc1cc(C)cc(O)c1C2=O` (stereo unspecified), the Potency result is “inactive”.

Consider `O=C(O)c1ccc(O)c2ncc(-c3ccc(N4CCOCC4)cc3)cc12`, for which the Potency entry was “inactive”.

As for `CC(C)c1ccc(NC(=O)C(c2ccccc2)N(C)C(=O)Cc2c[nH]c3ccccc23)cc1` (stereo unspecified), the Potency result is “inactive”.

Consider `CC(C)(C)c1ccc(C(=O)Nc2ccc(-c3nc4ccccc4[nH]3)cc2)cc1`, for which the Potency result is “inactive”.

Turning to `COc1cc(/C=C2/C(=O)Nc3ccccc32)cc(OC)c1O`, the Potency entry is “inactive”.

For the compound `Cc1ccnc(NC(=S)N2CCN(c3ccc(F)cc3)CC2)c1`, the Potency result is “inactive”.

In the case of `CS(=O)(=O)Nc1cccc(-c2cc(F)c(S(=O)(=O)N3CCN(S(=O)(=O)c4ccc5c(c4)OCCO5)CC3)cc2F)c1`, the Potency entry was “inactive”.

With `CCCCOc1ccc(S(=O)(=O)n2c(C)nc3ccccc32)cc1`, the Potency result was “inactive”.
